In PubChem BioAssay AID1053197 (The Scripps Research Institute Molecular Screening Center, 2014):
Screen size: about 370,000 compounds; about 2,600 (0.7%) were called active.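 How the source made its calls: active means inhibition above a cutoff: mean of compounds within the control limits plus 3 SD of those (cut at about 17% in these data); inactive means the rest.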 Many of the other results were omitted from the sample, so actives are more common in it than they were.

Target: Sialate O-acetylesterase (Homo sapiens) (UniProt Q9HAT2)
Experiment: human SIAE inhibitors, primary screen, biochemical, fluorescence polarization, FP-Rh probe, 1536-well HTS (AID 1053197);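 further: 0% = plate median of compound wells and 100% = probe without SIAE protein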
Conditions: SIAE FP-Rh probe binding, at 9.66 µM, active compounds read high

Sequence of Sialate O-acetylesterase (Homo sapiens) (Q9HAT2 whole entry, looked up): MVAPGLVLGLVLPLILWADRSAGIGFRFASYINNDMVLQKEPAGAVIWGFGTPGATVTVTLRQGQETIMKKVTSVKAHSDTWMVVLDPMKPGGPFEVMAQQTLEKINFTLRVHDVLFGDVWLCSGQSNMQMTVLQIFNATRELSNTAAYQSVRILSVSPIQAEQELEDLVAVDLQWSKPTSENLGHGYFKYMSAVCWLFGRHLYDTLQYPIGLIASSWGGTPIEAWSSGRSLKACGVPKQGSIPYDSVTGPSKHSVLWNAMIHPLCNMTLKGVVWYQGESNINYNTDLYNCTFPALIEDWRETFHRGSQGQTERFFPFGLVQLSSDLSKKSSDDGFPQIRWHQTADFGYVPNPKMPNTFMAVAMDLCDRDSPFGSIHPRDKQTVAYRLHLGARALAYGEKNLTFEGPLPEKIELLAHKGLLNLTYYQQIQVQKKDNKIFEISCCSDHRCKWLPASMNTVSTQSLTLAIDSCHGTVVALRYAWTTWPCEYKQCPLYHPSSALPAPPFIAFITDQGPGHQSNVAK

inhibition, inactive:
O=C(COC(=O)c1c(Cl)cccc1Cl)Nc1cccc(S(=O)(=O)NC2=NCCCCC2)c1 -8.81%
Cc1ccnc(NS(=O)(=O)c2ccc(NC(=O)c3oc4ccccc4c3C)cc2)n1 -5.42%
CCCCNC(=O)C1CCCN(S(=O)(=O)c2ccc(S(=O)(=O)NCC(C)C)cc2)C1 (configuration not stated) -1.45%
CCN(CC)C(=O)CC[C@@H]1CC[C@]2(CCCN(S(=O)(=O)C3CCCCC3)C2)O1 0.62%
CCOC(=O)C1(Cc2ccccc2)CCN(Cc2cn(C(C)=O)c3ccccc23)CC1 -0.8%
CCCCn1c(N)c(N(CCC(C)C)C(=O)c2ccc([N+](=O)[O-])o2)c(=O)[nH]c1=O 1.61%
COc1ccc(-n2c(SCC(=O)Nc3ccc(C)c(Cl)c3)nc3ccccc3c2=O)cc1 -5.2%
C=CCN(C(=O)[C@@H](CCCC)[C@@H](O)c1ccc(Cl)cc1)c1ccccc1 -2.75%
COC[C@@H]1CCCN1c1ccc2c(c1)O[C@H](C)CCN(C1CC1)S2(=O)=O -0.33%
O=C(CSc1nnc(COc2ccccc2)n1-c1ccc(Cl)cc1)Nc1ccc2c(c1)OCO2 -2.77%
O=[N+]([O-])c1ccccc1NCc1ccc(Cl)cc1 0.44%
Cc1ccc(C(=O)C2CCN(CC(=O)NCCC(C)C)CC2)cc1 4.25%
COc1ccc(C2NC(=O)C(=O)/C2=C(\O)c2ccc(Cl)cc2)cc1OC (configuration not stated) 0.15%
CC(C)(C)c1ccc(C(=O)Nc2cc(Cl)c(Br)cc2C(=O)O)cc1 -77.3%
CC(NCc1ccco1)C(=O)N1CCCCC1 (configuration not stated) 5.06%
O=C(c1ccncc1)N1CC[C@H]2[C@H](CCCN2Cc2ccc(F)cc2)C1 2.68%
O=C(NC(=S)Nc1cccc(-c2ccc(CO)o2)c1)c1cccs1 -33.9%
CCOc1ccc2nc(NC(=O)CSc3nc4c(c(=O)n(C)c(=O)n4C)n3CC)sc2c1 -3.15%
CC1CC(C)CN(C(=O)CSc2nnc(CSc3ncccn3)n2C)C1 (configuration not stated) -4.27%
CCOC(=O)c1cccc(NC(=O)CN(C)S(=O)(=O)c2ccc(-c3cocn3)s2)c1 2.17%
COC(=O)c1cccc(Cn2ccc3ccc(-c4ccc5ccn(C(=O)c6ccccc6C)c5c4)cc32)c1 12.8%
Cc1nc(NC(=O)C(C)(C)C)sc1[N+](=O)[O-] -3.66%
COc1ccc(CCNc2nc3ccc(C)cc3n3cnnc23)cc1OC -5.53%
O=C(CSc1nc2ccccc2s1)NN=Cc1ccc(O)cc1O 7.21%
CC(=O)Nc1ccc(NC(=O)C(NS(=O)(=O)c2ccc3c(c2)OCCO3)C(C)C)cc1 (configuration not stated) -4.61%
CCCNC(=O)Nc1ccc2c(c1)C(=O)N(C)[C@H]1CC[C@H](CC(=O)NCC3CCCCC3)O[C@@H]1CO2 -0.34%
CC(c1c[nH]c2ccccc12)c1c(-c2ccccc2)n(C)c2ccccc12 (configuration not stated) 10.3%
O=[N+]([O-])c1cc([N+](=O)[O-])c2cccnc2c1O 0.23%
COC(=O)c1cc(S(=O)(=O)N2CCN(c3ccccc3C)CC2)cn1C 2.1%
O=C(Nc1cc(Cl)cc(Cl)c1)OCCN1CCCC12CCC(c1ccccc1)CC2 (configuration not stated) -10.1%
CCSc1nc(O)c(C(c2cccc(OC)c2)c2c(O)nc(SCC)[nH]c2=O)c(=O)[nH]1 -2.73%
O=C(NCc1cccs1)C1CCN(S(=O)(=O)c2ccccc2[N+](=O)[O-])CC1 -0.55%
COc1ccc(NS(=O)(=O)c2ccc(N3CCOCC3)c(NC(=O)c3ccccc3Br)c2)cc1 -4.27%
C/C(N)=C(/C#N)C(=O)COC(=O)C1=NN(c2ccccc2)C(=O)CC1 0.03%
N#CC(C(N)=O)=C1CCC2(CC1)OCCCCO2 -1.29%
O=C(OC12CCCN(C1)/C(=C/c1cccnc1)C2)C1CCCC1 (configuration not stated) 9.64%
O=[N+]([O-])c1ccc(N2CCN(c3ccc(F)cc3)CC2)cn1 1.56%
COC(=O)c1cccc(Cn2ccc3ccc(-c4ccc5ccn(C(=O)C6CCCCC6)c5c4)cc32)c1 -4.45%
O=C(CNS(=O)(=O)c1ccccc1F)N1CCN(c2ccccn2)CC1 2.08%
C=CCN1C(C(=O)OC)CN(Cc2cn(Cc3ccccc3)nn2)CCS1(=O)=O (configuration not stated) 5.02%
COc1ccc(N2CCN(CCNS(=O)(=O)c3ccc([N+](=O)[O-])cc3)CC2)cc1 1.89%
CCC[C@H]1C(=O)CC[C@@]23CCCN2C(=O)CCC[C@@H]13 -0.79%
CN(C)CC(=O)N[C@@H]1C[C@@H]2O[C@H](CO)CC[C@@H]2O[C@@H]1CCc1ccc(C#Cc2ccccc2)cc1 5.34%
CN(C)c1ccc(NC(=O)NC2CCCCN(Cc3ccc(Cl)cc3)C2=O)cc1 (configuration not stated) 11.1%
CCOC(=O)C1=C(C)NC(SC)=NC1c1ccccc1 (configuration not stated) 5.58%
COC(=O)[C@]1(C#N)CC(=O)N(CC2CCCCC2)[C@@H]1c1ccccc1 2.31%
COc1cc(NC(=O)C2CCCN(S(=O)(=O)c3ccc(C(C)(C)C)cc3)C2)cc(OC)c1 (configuration not stated) -0.78%
CC(C)CSc1nnc(-c2cccnc2)n1Cc1ccccc1 0.87%
CCN1N=C(c2ccccc2)CCC1=O -3.71%
COc1cccc(Cn2cc(COC(=O)Nc3ccc(F)cc3)nn2)c1 -7.19%
Nn1c(SCC(=O)N2c3ccccc3Sc3ccccc32)nnc1-c1n[nH]c2c1CCC2 -8.15%
CC(=O)Nc1nc2ncccn2c1-c1ccc(C(F)(F)F)cc1 4.66%
O=C(NCC1COc2ccccc2O1)c1ccc(NC(=O)c2cc(F)ccc2F)cc1 (configuration not stated) -1.61%
O=C(c1cccnc1)N1CCN(S(=O)(=O)c2cccs2)CC1 4.01%
CCCCCCCCNS(=O)(=O)/C=C/c1cc(C)ccc1CNC(=O)OC(C)(C)C -1.33%
CN(Cc1ccc(CNC[C@H]2O[C@@H](n3cnc4c(N)ncnc43)[C@H](O)[C@@H]2O)o1)S(C)(=O)=O -0.06%
COc1ccc(Cn2cc(COC(=O)N(C)Cc3ccccc3)nn2)cc1 0.99%
Cc1cc(NS(=O)(=O)c2ccc(NC(=O)CSc3nnc(-c4ccc(C(C)(C)C)cc4)n3Cc3ccco3)cc2)nc(C)n1 -2.29%
Cc1nn(-c2ccccc2)c(C)c1NC(=O)COC(=O)c1cc(Cl)ccc1O -4.36%
CCOC(=O)[C@@]12CN(C(=O)OC(C)(C)C)CC=C1N(Cc1ccc(OC)cc1)C(=O)[C@H]2CC(=O)NCc1ccc(OC)c(OC)c1 4.2%
O=C(Nc1ccc(Cl)cc1)c1csc([C@@H]2O[C@H](CO)[C@H](O)[C@H](O)[C@H]2O)n1 -0.06%
CCc1ccc(/C=N/NC(=O)c2nnn(-c3nonc3N)c2CN2CCc3ccccc32)cc1 -0.3%
CC(=O)O[C@@]1(C(C)=O)CCC2[C@H]3C=C(C)C4=CC(=O)CC[C@@]4(C)C3CC[C@]21C (some centres not stated) 4.07%
CN(C)S(=O)(=O)c1cccc(C(=O)N/N=C\c2ccco2)c1 1.17%
COC(=O)[C@]12C[C@H](CC(=O)NCC34CC5CC(CC(C5)C3)C4)C(=O)N(Cc3ccc(Cl)cc3Cl)C1=C[C@H](COCc1ccccc1)O[C@@H]2C -3.29%
Cc1ccc(-n2c(SCC(=O)Nc3ccc(S(=O)(=O)Nc4nccs4)cc3)nnc2-c2ccccn2)cc1 -6.07%
Cc1ccc(-n2c(SCC(=O)Nc3ccc(S(=O)(=O)Nc4nccs4)cc3)nnc2-c2ccncc2)cc1 -12.6%

inhibition, active:
C[C@@H]1O[C@@H](OC[C@H]2O[C@@H](Oc3c(-c4ccc(O)cc4)oc4cc(O)cc(O)c4c3=O)[C@H](O)[C@@H](O)[C@@H]2O)[C@H](O)[C@H](O)[C@H]1O 19.5%
CCOc1cc(N2CCOCC2)c(OCC)cc1NC(=O)COc1cccc2cccnc12 25.5%
Oc1ccc(CNc2ccccc2O)cc1 21.1%
CCOc1ccccc1Nc1ccc(C(=O)O)cc1[N+](=O)[O-] 17.1%
COc1ccc(-c2cc(C(=O)NC(Cc3c[nH]c4ccccc34)C(=O)O)c(C)o2)cc1OC (configuration not stated) 17.2%
COc1cccc2c1C(=O)c1c(O)c3c(c(O)c1C2=O)CC(O)(C(C)=NNC(=O)c1ccc(Cl)c(Cl)c1)CC3OC1CC(N)C(O)C(C)O1 (configuration not stated) 62.7%
Oc1ccc(C2Nc3cccc4cccc(c34)N2)cc1 58.9%
Cc1nc2ccc(C(=O)N3CCSCC3)cc2s1 80.7%
Oc1ccccc1C1=NN(c2ccccc2)C(c2ccccc2)C1 (configuration not stated) 20.5%
Cc1cccc(N2C(=O)SC(SC(=Nc3ccccc3)Nc3ccccc3)C2=O)c1 (configuration not stated) 18.1%
O=C1CCCC(O)=C1N=Nc1ccc(S(=O)(=O)N2CCOCC2)cc1 32.3%
Cc1cc2ccccc2n1CCNC(=O)COc1ccc2ccccc2c1 27.9%
CNC(=S)NNC(=O)c1oc2nc(-c3ccccc3)cc(-c3ccco3)c2c1N 17.2%
CC(=O)NC(c1cccs1)c1cc(Br)c2cccnc2c1O (configuration not stated) 20.8%
CC1CCCCC1NC(=O)/C(C#N)=C/C=C/c1ccccc1[N+](=O)[O-] (configuration not stated) 17.2%
